Test [1] in a line: NCI Yeast Anticancer Drug Screen. Data for the rad50 strain (AID 155).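 Further: 0% = growth of vehicle-only cultures of the same strain.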 The note with it: S. cerevisiae rad50 strain growth inhibition, hits give high values. In outline:
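A DNA repair-deficient yeast mutant serves as the test organism; compound-induced growth inhibition is calculated against vehicle-treated cells.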

The nature of test [2]: NCI Yeast Anticancer Drug Screen. Data for the mec2-1 strain (AID 157). The note with it: S. cerevisiae mec2-1 strain, hits give high values. The method, boiled down:
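mec2-1 yeast strain, carrying an alteration in DNA damage repair or cell cycle control, was exposed to compounds; growth inhibition was measured relative to vehicle-treated controls.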

The nature of test [3]: NCI Yeast Anticancer Drug Screen. Data for the sgs1 mgt1 strain (AID 161).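 Further: 0% = growth of cultures given vehicle only.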 The note with it: S. cerevisiae sgs1 mgt1 strain, hits give high values. The method, boiled down: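 Yeast cells carrying a defined DNA-repair defect were exposed to test compounds. Growth inhibition was measured relative to vehicle-treated controls.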
Test [4] can be described thus: NCI Yeast Anticancer Drug Screen. Data for the cln2 rad14 strain (AID 165).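 Further: 0% = growth equal to vehicle treated cultures.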 The note with it: S. cerevisiae cln2 rad14 strain, hits give high values. The method, boiled down:
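Yeast carrying cln2 and rad14 alterations (cell cycle control and DNA damage repair) were exposed to compounds. Growth inhibition was measured against vehicle-treated controls.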

The nature of test [5]: NCI Yeast Anticancer Drug Screen. Data for the bub3 strain (AID 167). The note with it: S. cerevisiae bub3 mutant strain, hits give high values. In outline:
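Inhibition values come from growth of compound-treated mutant yeast normalised to vehicle-treated controls.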

A short description of test [6]: NCI Yeast Anticancer Drug Screen. Data for the mlh1 rad18 strain (AID 175). The note with it: S. cerevisiae mlh1 rad18 strain growth inhibition, hits give high values. In outline: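 Growth inhibition of the yeast strain was measured after compound exposure and expressed relative to vehicle-treated controls. The strain carries defined defects in DNA damage repair.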

The mark [7] stands for this setting: at 5.0 µM (retest, dose inferred, filed as 0.5).
The mark [8] stands for this setting: at 50.0 µM (retest, dose inferred, filed as 5.0).

Each structure is given as a SMILES string. The panel holds about 79,000 compounds, 15% with a hit somewhere; the sample as a whole holds those more often. Unmarked numbers belong to inactive results. Activity calls are given as the source filed them. No stated cut-off is given here; in the data, active means growth inhibition above about 70%; inactive means the rest.

Take `c1cc[c]([Sn]([CH]2c3ccccc3-c3ccccc32)([CH]2c3ccccc3-c3ccccc32)[CH]2c3ccccc3-c3ccccc32)cc1`: the growth inhibition in test [1] (setting [7]) is 4%; in test [1] (setting [8]), 0%; in test [1] (at 50.0 µM), 95.2% (active); in test [2] (setting [7]), 5%; in test [2] (setting [8]), 2%; in test [2] (at 50.0 µM), 98% (active). For the same compound, the growth inhibition is -1% in test [3] (setting [7]); -4% in test [3] (setting [8]); 95.5% (active) in test [3] (at 50.0 µM); 3% in test [4] (setting [7]); 6% in test [4] (setting [8]); 95% (active) in test [4] (at 50.0 µM). Also, the growth inhibition in test [5] (setting [7]) is 2%; in test [5] (setting [8]), -3%; in test [5] (at 50.0 µM), 97.3% (active); in test [6] (setting [7]), 4%; in test [6] (setting [8]), 11%; in test [6] (at 50.0 µM), 96.3% (active).

As to `CC1CCCN(CC(O)CN2CCCc3ccccc32)C1` (stereo not given), the growth inhibition in test [1] (setting [7]) was 0%; in test [1] (setting [8]), 32%; in test [1] (at 50.0 µM), 97.9% (active); in test [2] (setting [7]), 8%; in test [2] (setting [8]), 17%; in test [2] (at 50.0 µM), 94.5% (active). The growth inhibition is 2% in test [3] (setting [7]); 25% in test [3] (setting [8]); 97.6% (active) in test [3] (at 50.0 µM); 26% in test [4] (setting [7]); 33% in test [4] (setting [8]); 94.4% (active) in test [4] (at 50.0 µM). Besides, the growth inhibition in test [5] (setting [7]) was -7%; in test [5] (setting [8]), 29%; in test [5] (at 50.0 µM) it was 96% (active); in test [6] (setting [7]) it was 6%; in test [6] (setting [8]), 40%; in test [6] (at 50.0 µM), 97.5% (active).

As to `CC(=O)N(C)C1=C(Sc2ccc(C)cc2)C(=O)c2ccccc2C1=O`, the growth inhibition in test [1] (setting [7]) is 95% (active); in test [1] (setting [8]), 99% (active); in test [1] (at 50.0 µM), 99.5% (active); in test [2] (setting [7]), 97% (active); in test [2] (setting [8]), 100% (active); in test [2] (at 50.0 µM), 99.7% (active). Moreover, the growth inhibition was 93% (active) in test [3] (setting [7]); 100% (active) in test [3] (setting [8]); 99.8% (active) in test [3] (at 50.0 µM); 83% (active) in test [4] (setting [7]); 99% (active) in test [4] (setting [8]); 99.5% (active) in test [4] (at 50.0 µM). For the same compound, the growth inhibition in test [5] (setting [7]) was 99% (active); in test [5] (setting [8]) it was 99% (active); in test [5] (at 50.0 µM) it was 99.6% (active); in test [6] (setting [7]), 95% (active); in test [6] (setting [8]) it was 99% (active); in test [6] (at 50.0 µM) it was 99.7% (active).

For `O=c1cc(-c2ccccc2)oc(-c2ccccc2)c1`, the growth inhibition in test [1] (setting [7]) is -152%; in test [1] (setting [8]), -105%; in test [1] (at 50.0 µM) it was 82.4% (active); in test [2] (setting [7]) it was -55%; in test [2] (setting [8]) it was -50%; in test [2] (at 50.0 µM) it was 19.4%. For the same compound, the growth inhibition in test [3] (setting [7]) is -71%; in test [3] (setting [8]), -59%; in test [3] (at 50.0 µM) it was 11%; in test [4] (setting [7]) it was -68%; in test [4] (setting [8]), -82%; in test [4] (at 50.0 µM), -20.1%. For the same compound, the growth inhibition is -68% in test [5] (setting [7]); -56% in test [5] (setting [8]); 20% in test [5] (at 50.0 µM); -123% in test [6] (setting [7]); -103% in test [6] (setting [8]); 43.6% in test [6] (at 50.0 µM).

With `CCCCCCC(C)S(=O)(=O)c1ccc(C)cc1` (stereo not given), the growth inhibition in test [1] (setting [7]) was 3%; in test [1] (setting [8]), 63%; in test [1] (at 50.0 µM), 58.5%; in test [2] (setting [7]), 14%; in test [2] (setting [8]) it was 83% (active); in test [2] (at 50.0 µM), 84.7% (active). The growth inhibition in test [3] (setting [7]) is 7%; in test [3] (setting [8]) it was 75% (active); in test [3] (at 50.0 µM), 59.7%; in test [4] (setting [7]), 5%; in test [4] (setting [8]) it was 13%; in test [4] (at 50.0 µM), 5.1%. Moreover, the growth inhibition is 0% in test [5] (setting [7]); 50% in test [5] (setting [8]); 17.1% in test [5] (at 50.0 µM); -3% in test [6] (setting [7]); 47% in test [6] (setting [8]); 51.2% in test [6] (at 50.0 µM).

For `Sc1ccccc1C1N(Cc2ccc(Cl)cc2)CCCN1Cc1ccc(Cl)cc1`, the growth inhibition in test [1] (setting [7]) was 98% (active); in test [1] (setting [8]) it was 42%; in test [1] (at 50.0 µM) it was 79.2% (active); in test [2] (setting [7]) it was 100% (active); in test [2] (setting [8]) it was 69%; in test [2] (at 50.0 µM) it was 55.6%. For the same compound, the growth inhibition in test [3] (setting [7]) is 99% (active); in test [3] (setting [8]), 84% (active); in test [3] (at 50.0 µM), 86.8% (active); in test [4] (setting [7]) it was 99% (active); in test [4] (setting [8]), 39%; in test [4] (at 50.0 µM), 64%. Besides, the growth inhibition in test [5] (setting [7]) is 99% (active); in test [5] (setting [8]), 63%; in test [5] (at 50.0 µM), 81.8% (active); in test [6] (setting [7]), 99% (active); in test [6] (setting [8]), 73% (active); in test [6] (at 50.0 µM), 79.6% (active).

For the compound `CN(C)C[N+](C)(C)Cc1ccc(C[N+](C)(C)C[N+](C)(C)Cc2ccc(CCl)cc2)cc1`, the growth inhibition is 0% in test [1] (setting [7]); -2% in test [1] (setting [8]); 83% (active) in test [1] (at 50.0 µM); -36% in test [2] (setting [7]); -1% in test [2] (setting [8]); 20.4% in test [2] (at 50.0 µM). For the same compound, the growth inhibition in test [3] (setting [7]) was -2%; in test [3] (setting [8]), -1%; in test [3] (at 50.0 µM), 69.5%; in test [4] (setting [7]), 0%; in test [4] (setting [8]), -1%; in test [4] (at 50.0 µM) it was 45%. The growth inhibition in test [5] (setting [7]) is -8%; in test [5] (setting [8]), -1%; in test [5] (at 50.0 µM), 66.2%; in test [6] (setting [7]), -2%; in test [6] (setting [8]) it was -1%; in test [6] (at 50.0 µM), 52.5%.

For `CN(Cc1cc(Br)cc(Br)c1O)Cc1c[nH]c2ccccc12`, the growth inhibition in test [1] (setting [7]) is -1%; in test [1] (setting [8]), 8%; in test [1] (at 50.0 µM), 68.1%; in test [2] (setting [7]), 12%; in test [2] (setting [8]), 31%; in test [2] (at 50.0 µM) it was 31.1%. In addition, the growth inhibition in test [3] (setting [7]) is 0%; in test [3] (setting [8]), 14%; in test [3] (at 50.0 µM), 86.4% (active); in test [4] (setting [7]), -2%; in test [4] (setting [8]), 0%; in test [4] (at 50.0 µM), 62.2%. In addition, the growth inhibition in test [5] (setting [7]) was -4%; in test [5] (setting [8]), -1%; in test [5] (at 50.0 µM) it was 40.9%; in test [6] (setting [7]) it was 36%; in test [6] (setting [8]), 48%; in test [6] (at 50.0 µM), 74.5% (active).

As for `C[N+]1(Cc2ccc([N+](=O)[O-])cc2)CCC[C@H]1c1ccc[n+](Cc2ccc([N+](=O)[O-])cc2)c1` (stereo not given in full), the growth inhibition is 0% in test [1] (setting [7]); 27% in test [1] (setting [8]); 10.2% in test [1] (at 50.0 µM); -1% in test [2] (setting [7]); 13% in test [2] (setting [8]); 8.85% in test [2] (at 50.0 µM). The growth inhibition in test [3] (setting [7]) was -15%; in test [3] (setting [8]), -2%; in test [3] (at 50.0 µM), 65.1%; in test [4] (setting [7]), -7%; in test [4] (setting [8]), 0%; in test [4] (at 50.0 µM), 63.2%. For the same compound, the growth inhibition is 2% in test [5] (setting [7]); 11% in test [5] (setting [8]); 9.65% in test [5] (at 50.0 µM); -28% in test [6] (setting [7]); 24% in test [6] (setting [8]); 84.6% (active) in test [6] (at 50.0 µM).

As for `O=C(O)CCCCCCCCC(=O)O.[Ag]`, the growth inhibition in test [1] (setting [7]) was 99% (active); in test [1] (setting [8]) it was 99% (active); in test [1] (at 50.0 µM) it was 90.2% (active); in test [2] (setting [7]), 99% (active); in test [2] (setting [8]) it was 99% (active); in test [2] (at 50.0 µM), 93% (active). Besides, the growth inhibition in test [3] (setting [7]) was 100% (active); in test [3] (setting [8]) it was 99% (active); in test [3] (at 50.0 µM) it was 93.8% (active); in test [4] (setting [7]), 70% (active); in test [4] (setting [8]) it was 99% (active); in test [4] (at 50.0 µM) it was 92.2% (active). For the same compound, the growth inhibition is 99% (active) in test [5] (setting [7]); 99% (active) in test [5] (setting [8]); 92.5% (active) in test [5] (at 50.0 µM); 99% (active) in test [6] (setting [7]); 99% (active) in test [6] (setting [8]); 91.5% (active) in test [6] (at 50.0 µM).
